From the supplement of paper PMC12067093, “Discovery and optimisation of a covalent ligand for TRIM25 and its application to targeted protein ubiquitination” (Chemical Science, 2025)
The full data set covers some 21,000 targets. This sample favours those with the largest changes.

Compound: CC1Cc2ccccc2N1C(=O)C1CCCN(C1)C(=O)CCl (mixture of isomers) [TRIM25 ligand 11 (diastereomer mixture)]
Test: probe-labelled cysteine peptide fold change vs DMSO (competition) (log2 fold change); higher = less target engagement (more negative = stronger competition)
Conditions: THP-1, incubation time: 4 h
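Further: competitive chemoproteomic profiling in live THP-1 cells with an iodoacetamide desthiobiotin (IA-DTB) probe, comparing probe-labelled peptide intensities in compound-treated cells against DMSO-treated controls.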

Sequence of UniProt Q14149 (Q14149 whole entry, looked up): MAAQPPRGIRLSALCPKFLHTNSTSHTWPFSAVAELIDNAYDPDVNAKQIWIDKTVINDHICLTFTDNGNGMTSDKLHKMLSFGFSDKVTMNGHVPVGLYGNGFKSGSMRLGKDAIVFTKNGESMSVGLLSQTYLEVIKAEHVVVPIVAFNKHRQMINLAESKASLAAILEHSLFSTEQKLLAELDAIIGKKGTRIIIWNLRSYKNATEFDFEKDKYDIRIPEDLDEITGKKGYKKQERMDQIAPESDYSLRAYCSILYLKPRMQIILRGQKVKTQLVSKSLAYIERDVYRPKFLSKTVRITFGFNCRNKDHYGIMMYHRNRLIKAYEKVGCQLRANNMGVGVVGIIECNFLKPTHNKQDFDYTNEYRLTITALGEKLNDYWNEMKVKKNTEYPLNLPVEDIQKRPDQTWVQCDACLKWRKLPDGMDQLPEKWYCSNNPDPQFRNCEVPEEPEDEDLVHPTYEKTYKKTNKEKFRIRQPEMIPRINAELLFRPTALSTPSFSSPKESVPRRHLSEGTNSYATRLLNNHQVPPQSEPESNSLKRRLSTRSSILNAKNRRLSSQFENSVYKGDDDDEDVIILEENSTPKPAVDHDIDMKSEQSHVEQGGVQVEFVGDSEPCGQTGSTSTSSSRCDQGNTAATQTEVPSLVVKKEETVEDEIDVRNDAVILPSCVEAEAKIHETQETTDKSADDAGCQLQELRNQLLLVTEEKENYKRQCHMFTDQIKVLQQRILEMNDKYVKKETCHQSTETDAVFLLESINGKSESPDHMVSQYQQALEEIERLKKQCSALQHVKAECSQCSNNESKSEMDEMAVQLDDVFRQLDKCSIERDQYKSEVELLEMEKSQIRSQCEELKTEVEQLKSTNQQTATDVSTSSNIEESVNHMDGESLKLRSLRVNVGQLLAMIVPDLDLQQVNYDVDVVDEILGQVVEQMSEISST
Sequence of UniProt P35579 (P35579 whole entry, looked up): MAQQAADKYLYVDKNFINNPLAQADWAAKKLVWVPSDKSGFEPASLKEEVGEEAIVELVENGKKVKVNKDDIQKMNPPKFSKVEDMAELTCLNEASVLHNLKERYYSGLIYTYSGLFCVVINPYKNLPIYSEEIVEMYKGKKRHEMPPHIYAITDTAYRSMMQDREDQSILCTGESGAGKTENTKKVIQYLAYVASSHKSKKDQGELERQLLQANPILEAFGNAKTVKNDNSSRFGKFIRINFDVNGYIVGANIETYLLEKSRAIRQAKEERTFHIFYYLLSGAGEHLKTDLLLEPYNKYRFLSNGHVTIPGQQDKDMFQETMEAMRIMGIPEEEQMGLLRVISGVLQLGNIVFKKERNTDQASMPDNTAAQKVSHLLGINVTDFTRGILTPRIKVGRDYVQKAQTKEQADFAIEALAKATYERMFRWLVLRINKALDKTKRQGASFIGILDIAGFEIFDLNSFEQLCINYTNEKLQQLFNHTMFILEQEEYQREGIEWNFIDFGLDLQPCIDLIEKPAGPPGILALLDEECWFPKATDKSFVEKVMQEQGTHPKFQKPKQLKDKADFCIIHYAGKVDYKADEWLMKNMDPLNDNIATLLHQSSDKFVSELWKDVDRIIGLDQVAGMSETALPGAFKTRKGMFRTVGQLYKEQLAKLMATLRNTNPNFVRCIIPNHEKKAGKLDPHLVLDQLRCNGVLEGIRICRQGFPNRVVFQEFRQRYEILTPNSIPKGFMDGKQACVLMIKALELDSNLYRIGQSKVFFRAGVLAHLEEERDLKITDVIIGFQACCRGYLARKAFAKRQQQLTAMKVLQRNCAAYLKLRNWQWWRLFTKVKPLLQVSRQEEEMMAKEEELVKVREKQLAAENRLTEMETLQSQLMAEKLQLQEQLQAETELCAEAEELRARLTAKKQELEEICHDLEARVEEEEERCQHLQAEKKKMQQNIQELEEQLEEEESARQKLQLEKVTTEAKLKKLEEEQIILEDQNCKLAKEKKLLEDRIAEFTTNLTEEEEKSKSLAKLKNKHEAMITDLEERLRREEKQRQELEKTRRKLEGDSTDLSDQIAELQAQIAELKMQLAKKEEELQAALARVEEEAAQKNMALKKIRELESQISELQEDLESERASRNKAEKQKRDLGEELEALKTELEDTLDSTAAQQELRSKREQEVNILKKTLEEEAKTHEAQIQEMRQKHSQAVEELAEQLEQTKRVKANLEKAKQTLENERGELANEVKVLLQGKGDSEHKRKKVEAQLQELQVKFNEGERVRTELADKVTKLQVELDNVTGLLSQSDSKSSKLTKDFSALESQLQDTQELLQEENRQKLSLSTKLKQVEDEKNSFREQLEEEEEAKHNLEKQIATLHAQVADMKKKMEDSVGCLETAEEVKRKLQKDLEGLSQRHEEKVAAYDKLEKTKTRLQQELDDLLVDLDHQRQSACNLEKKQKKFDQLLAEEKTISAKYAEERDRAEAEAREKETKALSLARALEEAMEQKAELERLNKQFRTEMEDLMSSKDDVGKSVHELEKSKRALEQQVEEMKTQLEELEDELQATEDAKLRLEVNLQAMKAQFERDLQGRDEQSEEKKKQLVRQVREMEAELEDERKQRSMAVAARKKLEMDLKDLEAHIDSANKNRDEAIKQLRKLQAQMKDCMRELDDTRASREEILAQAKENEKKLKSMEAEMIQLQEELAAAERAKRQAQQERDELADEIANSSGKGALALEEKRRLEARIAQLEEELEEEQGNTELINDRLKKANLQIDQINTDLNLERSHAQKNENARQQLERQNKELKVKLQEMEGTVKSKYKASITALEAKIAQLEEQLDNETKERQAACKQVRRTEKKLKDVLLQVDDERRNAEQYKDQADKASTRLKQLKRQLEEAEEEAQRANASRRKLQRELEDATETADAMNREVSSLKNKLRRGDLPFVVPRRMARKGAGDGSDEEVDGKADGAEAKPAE
Sequence of UniProt P09960 (P09960 whole entry, looked up): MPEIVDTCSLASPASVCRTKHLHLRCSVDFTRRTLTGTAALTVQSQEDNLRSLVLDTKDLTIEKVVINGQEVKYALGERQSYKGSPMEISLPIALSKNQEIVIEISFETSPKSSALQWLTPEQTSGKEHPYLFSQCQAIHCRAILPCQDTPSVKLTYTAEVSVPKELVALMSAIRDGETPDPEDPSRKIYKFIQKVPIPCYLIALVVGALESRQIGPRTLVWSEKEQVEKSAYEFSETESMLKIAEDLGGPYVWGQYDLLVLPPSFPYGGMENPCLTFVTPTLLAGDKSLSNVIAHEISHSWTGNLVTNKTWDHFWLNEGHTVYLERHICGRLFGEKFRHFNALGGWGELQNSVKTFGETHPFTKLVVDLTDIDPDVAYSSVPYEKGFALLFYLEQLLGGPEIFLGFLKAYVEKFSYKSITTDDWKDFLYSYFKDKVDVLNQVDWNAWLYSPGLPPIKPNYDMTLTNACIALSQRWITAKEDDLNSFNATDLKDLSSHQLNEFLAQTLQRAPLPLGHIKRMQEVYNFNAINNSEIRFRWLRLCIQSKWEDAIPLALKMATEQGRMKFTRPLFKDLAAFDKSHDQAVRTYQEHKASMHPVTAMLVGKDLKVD
Sequence of UniProt Q9UBG0 (Q9UBG0 whole entry, looked up): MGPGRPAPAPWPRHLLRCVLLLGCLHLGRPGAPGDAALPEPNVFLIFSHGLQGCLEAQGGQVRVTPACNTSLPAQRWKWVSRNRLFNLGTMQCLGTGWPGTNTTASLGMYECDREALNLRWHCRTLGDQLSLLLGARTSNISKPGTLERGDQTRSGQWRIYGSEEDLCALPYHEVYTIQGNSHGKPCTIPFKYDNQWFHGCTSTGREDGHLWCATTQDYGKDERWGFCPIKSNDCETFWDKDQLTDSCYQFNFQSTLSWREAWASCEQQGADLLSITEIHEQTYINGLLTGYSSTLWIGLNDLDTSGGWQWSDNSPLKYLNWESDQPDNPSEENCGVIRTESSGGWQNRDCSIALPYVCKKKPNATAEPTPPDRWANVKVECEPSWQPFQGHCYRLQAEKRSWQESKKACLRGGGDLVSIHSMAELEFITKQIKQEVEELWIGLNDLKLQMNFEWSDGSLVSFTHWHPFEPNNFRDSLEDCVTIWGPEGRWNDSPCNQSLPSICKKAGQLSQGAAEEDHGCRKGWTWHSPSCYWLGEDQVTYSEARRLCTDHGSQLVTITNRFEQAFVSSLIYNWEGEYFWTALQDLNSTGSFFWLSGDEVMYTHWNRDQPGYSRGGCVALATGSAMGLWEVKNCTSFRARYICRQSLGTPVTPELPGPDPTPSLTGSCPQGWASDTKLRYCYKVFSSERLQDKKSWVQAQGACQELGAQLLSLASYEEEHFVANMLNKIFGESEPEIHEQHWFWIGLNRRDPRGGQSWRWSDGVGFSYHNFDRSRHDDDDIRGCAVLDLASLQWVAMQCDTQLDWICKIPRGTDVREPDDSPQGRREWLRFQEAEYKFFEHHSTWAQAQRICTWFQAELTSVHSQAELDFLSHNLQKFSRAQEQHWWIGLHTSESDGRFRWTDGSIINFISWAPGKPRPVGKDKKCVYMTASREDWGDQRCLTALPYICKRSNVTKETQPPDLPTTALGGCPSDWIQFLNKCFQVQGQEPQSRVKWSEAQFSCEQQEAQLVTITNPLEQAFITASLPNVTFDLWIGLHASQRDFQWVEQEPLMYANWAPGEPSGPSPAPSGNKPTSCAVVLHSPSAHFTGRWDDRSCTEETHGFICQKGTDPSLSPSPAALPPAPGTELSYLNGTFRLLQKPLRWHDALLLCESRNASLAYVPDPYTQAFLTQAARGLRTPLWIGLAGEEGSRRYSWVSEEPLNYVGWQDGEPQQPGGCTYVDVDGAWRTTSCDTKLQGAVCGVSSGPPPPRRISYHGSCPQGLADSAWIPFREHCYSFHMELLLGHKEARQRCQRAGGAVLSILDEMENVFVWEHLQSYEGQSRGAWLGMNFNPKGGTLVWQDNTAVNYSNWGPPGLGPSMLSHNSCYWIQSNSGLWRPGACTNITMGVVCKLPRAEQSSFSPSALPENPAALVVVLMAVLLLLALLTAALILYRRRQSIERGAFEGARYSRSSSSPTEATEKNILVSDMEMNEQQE

Target	probe-labelled cysteine peptide fold change (10 µM)	probe-labelled cysteine peptide fold change (50 µM)
MYCBP2_O75592_4406+4413_NEEHCLPCLHGCDK (UniProt O75592)	-0.0669	–
MRPS34_P82930_93_SWLWQHDEPCYWR (UniProt P82930)	0.0173	0.142
MORC3_Q14149_744_ETCHQSTETDAVFLLESINGK (UniProt Q14149)	0.143	-0.605
MTA2_O94776_209_ALDCSSSIR (UniProt O94776)	-0.025	–
MICALL1_Q8N3F8_194_CSSTLLPGAYENGPEEGTFVCAEHCAR (UniProt Q8N3F8)	0.154	-0.0569
MED13L_Q71F56_1457_LGQHKPICK (UniProt Q71F56)	-0.182	-0.263
MOV10_Q9HCE1_650_LVSAQFPIDHFTHIFIDEAGHCMEPESLVAIAGLMEVK (UniProt Q9HCE1)	0.00257	–
MTA3_Q9BTC8_109_CSVALLNETESVLSYLDK (UniProt Q9BTC8)	0.851	–
MAD1L1_Q9Y6D9_662_LTSLYAEHPGDCLIFK (UniProt Q9Y6D9)	0.00589	-0.0309
MAP4K1_Q92918_334+335_SSSLGIPDADCCR (UniProt Q92918)	-0.0222	-0.126
MVP_Q14764_515_ALCLLLGPDFFTDVITIETADHAR (UniProt Q14764)	0.505	0.893
MDH2_P40926_93_GCDVVVIPAGVPR (UniProt P40926)	-0.0615	0.0728
MIF4GD_A9UHW6_150_EEEVDCLVLQLHR (UniProt A9UHW6)	0.222	–
NAE1_Q13564_384_LLCSNSAFLR (UniProt Q13564)	-0.025	-0.00331
MIA3_Q5JRA6_1513_AGLEDECK (UniProt Q5JRA6)	0.0174	–
MAN2C1_Q9NTJ4_29_FVSPLYFTDCNLR (UniProt Q9NTJ4)	0.111	–
MTPAP_Q9NVV4_324_FSHQASGFQCDLTTNNR (UniProt Q9NVV4)	0.592	0.896
LSS_P48449_484_LCDAVAVLLNMR (UniProt P48449)	-0.0996	-0.128
MYH3_P11055_1412_CASLEK<|>MYH1_P12882_1415_CASLEK<|>MYH8_P13535_1414_CASLEK<|>MYH2_Q9UKX2_1417_CASLEK<|>MYH13_Q9UKX3_1415_CASLEK<|>MYH4_Q9Y623_1415_CASLEK (UniProt Q9Y623+Q9UKX3+Q9UKX2+P13535+P12882+P11055)	0.356	0.307

Target	probe-labelled cysteine peptide fold change (10 µM)	probe-labelled cysteine peptide fold change (50 µM)
METAP2_P50579_263_IIDCAFTVTFNPK (UniProt P50579)	0.0495	0.114
LTA4H_P09960_26_CSVDFTR (UniProt P09960)	-0.0535	-0.00265
MKI67_P46013_773_EQPQLTSTCHIAISNSENLLGK (UniProt P46013)	0.234	-0.0412
LYST_Q99698_3649_LCYVQSLAGHK (UniProt Q99698)	0.0365	-0.124
MDN1_Q9NU22_882_LFACMNPATDVGKR (UniProt Q9NU22)	-0.0968	-0.078
MYH9_P35579_896_LQLQEQLQAETELCAEAEELRAR (UniProt P35579)	-0.566	-0.0747
MAT1A_Q00266_34_ICDQISDAVLDAHLK (UniProt Q00266)	0.555	0.255
MRC2_Q9UBG0_201_YDNQWFHGCTSTGR (UniProt Q9UBG0)	-0.768	-1.05
NCAPG2_Q86XI2_776_NRECLLSAPR (UniProt Q86XI2)	-0.0525	-0.00285
MYCBP2_O75592_3786_NITINCVK (UniProt O75592)	-0.237	0.117
MAN2C1_Q9NTJ4_871_WMDLSEHGFGLALLNDCK (UniProt Q9NTJ4)	0.38	0.327
MAU2_Q9Y6X3_145_AIQISQQTPYWHCR (UniProt Q9Y6X3)	-0.167	0.0177
MAP4_P27816_635_CSLPAEEDSVLEK (UniProt P27816)	-0.069	-0.135
MOB4_Q9Y3A3_134_HTLDGAACLLNSNK (UniProt Q9Y3A3)	-0.19	-0.629
NAPA_P54920_103_KADPQEAINCLMR (UniProt P54920)	0.0661	0.0556
METAP1_P53582_255_KLVQTTYECLMQAIDAVKPGVR (UniProt P53582)	-0.564	-0.516
MOGS_Q13724_137_HTCEQGDGVGPYGWEFHDGLSFGR (UniProt Q13724)	-0.0183	-0.127
MATR3_P43243_296_GYPHLCSICDLPVHSNK (UniProt P43243)	-0.0503	0.00253
